Consider 14 compounds from ChEMBL document CHEMBL2218924, “A broad activity screen in support of a chemogenomic map for kinase signalling research and drug discovery” (Biochem J, 2013).

Structures are written as SMILES.

For assay [1], the target named is Focal adhesion kinase 1 (Homo sapiens) (UniProt Q05397). As to conditions: at 10 µM.
Assay [2] has as its target Fibroblast growth factor receptor 1 (Homo sapiens) (UniProt P11362). Particulars: at 1 µM.
Assay [3] shares this target. Particulars: at 10 µM.
Assay [4] has as its target Fibroblast growth factor receptor 2 (Homo sapiens) (UniProt P21802). Particulars: at 1 µM.
The target is the same in assay [5]. Particulars: at 10 µM.
Assay [6] deals with Fibroblast growth factor receptor 3 (Homo sapiens) (UniProt P22607). Particulars: at 1 µM.
Assay [7] has the same target. As to conditions: at 10 µM.
Assay [8] addresses Fibroblast growth factor receptor 4 (Homo sapiens) (UniProt P22455). As to conditions: at 1 µM.
Assay [9] shares this target. Particulars: at 10 µM.
The target in assay [10] is Tyrosine-protein kinase Fer (Homo sapiens) (UniProt P16591). As to conditions: at 1 µM.
For assay [11] the target is unchanged. As to conditions: at 10 µM.
Assay [12] deals with Tyrosine-protein kinase Fes/Fps (Homo sapiens) (UniProt P07332). Particulars: at 1 µM.
The target is the same in assay [13]. As to conditions: at 10 µM.
The target in assay [14] is Tyrosine-protein kinase Fgr (Homo sapiens) (UniProt P09769). As to conditions: at 1 µM.
Chain of Tyrosine-protein kinase Fgr (Homo sapiens) (P09769 2-529 limits assumed): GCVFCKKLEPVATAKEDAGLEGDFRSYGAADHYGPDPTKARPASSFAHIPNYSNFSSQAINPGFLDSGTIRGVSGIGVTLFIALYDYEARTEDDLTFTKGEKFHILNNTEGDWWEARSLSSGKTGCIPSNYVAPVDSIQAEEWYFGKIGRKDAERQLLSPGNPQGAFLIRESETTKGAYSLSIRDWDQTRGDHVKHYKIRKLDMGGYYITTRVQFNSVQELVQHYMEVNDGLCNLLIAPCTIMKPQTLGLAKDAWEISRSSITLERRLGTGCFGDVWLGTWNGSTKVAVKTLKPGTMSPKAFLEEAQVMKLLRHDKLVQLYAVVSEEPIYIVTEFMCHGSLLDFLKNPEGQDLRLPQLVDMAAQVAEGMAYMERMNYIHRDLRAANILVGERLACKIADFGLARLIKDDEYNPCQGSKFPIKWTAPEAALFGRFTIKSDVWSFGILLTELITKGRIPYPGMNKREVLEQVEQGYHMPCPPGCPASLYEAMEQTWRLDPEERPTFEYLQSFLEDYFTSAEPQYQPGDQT
For assay [15] the target is unchanged. As to conditions: at 10 µM.
The target of assay [16] is Vascular endothelial growth factor receptor 1 (Homo sapiens) (UniProt P17948). As to conditions: at 1 µM.
Chain of Vascular endothelial growth factor receptor 1 (Homo sapiens) (P17948 whole entry): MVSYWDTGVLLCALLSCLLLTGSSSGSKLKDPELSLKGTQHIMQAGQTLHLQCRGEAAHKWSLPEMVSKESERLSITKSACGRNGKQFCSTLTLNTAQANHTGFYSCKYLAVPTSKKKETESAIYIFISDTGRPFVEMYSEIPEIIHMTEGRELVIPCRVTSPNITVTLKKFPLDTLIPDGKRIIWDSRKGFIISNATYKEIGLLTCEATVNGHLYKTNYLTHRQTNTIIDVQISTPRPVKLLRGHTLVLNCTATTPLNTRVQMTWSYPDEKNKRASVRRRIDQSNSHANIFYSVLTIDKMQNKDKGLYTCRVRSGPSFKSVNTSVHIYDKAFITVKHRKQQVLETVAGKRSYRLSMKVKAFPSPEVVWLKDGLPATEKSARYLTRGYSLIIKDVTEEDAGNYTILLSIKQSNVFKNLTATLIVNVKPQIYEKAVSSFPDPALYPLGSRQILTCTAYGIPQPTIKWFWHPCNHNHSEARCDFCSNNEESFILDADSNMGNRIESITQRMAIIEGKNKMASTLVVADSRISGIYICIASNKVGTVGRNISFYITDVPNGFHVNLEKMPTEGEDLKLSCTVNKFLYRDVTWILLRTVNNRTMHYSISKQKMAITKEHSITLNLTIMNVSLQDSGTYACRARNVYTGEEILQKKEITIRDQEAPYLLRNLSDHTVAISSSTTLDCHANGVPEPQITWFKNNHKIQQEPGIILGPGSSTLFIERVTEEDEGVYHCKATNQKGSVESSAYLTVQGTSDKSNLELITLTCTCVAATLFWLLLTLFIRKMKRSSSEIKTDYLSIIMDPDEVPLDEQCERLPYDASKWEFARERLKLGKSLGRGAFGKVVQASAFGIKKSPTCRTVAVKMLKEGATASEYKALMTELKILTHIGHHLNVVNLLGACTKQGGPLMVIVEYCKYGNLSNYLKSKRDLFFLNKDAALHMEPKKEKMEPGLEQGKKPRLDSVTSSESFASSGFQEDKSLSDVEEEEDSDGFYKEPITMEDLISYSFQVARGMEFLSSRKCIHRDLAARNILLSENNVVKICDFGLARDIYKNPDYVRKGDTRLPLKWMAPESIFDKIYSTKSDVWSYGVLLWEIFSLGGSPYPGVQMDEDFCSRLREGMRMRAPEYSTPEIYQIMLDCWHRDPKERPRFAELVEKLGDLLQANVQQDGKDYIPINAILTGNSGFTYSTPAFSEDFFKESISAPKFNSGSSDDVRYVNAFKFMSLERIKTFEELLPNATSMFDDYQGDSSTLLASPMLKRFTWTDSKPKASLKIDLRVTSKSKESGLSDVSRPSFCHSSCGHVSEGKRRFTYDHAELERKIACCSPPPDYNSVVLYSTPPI
The target is the same in assay [17]. Particulars: at 10 µM.
In assay [18] the target is Receptor-type tyrosine-protein kinase FLT3 (Homo sapiens) (UniProt P36888). Particulars: at 1 µM.
Chain of Receptor-type tyrosine-protein kinase FLT3 (Homo sapiens) (P36888 whole entry): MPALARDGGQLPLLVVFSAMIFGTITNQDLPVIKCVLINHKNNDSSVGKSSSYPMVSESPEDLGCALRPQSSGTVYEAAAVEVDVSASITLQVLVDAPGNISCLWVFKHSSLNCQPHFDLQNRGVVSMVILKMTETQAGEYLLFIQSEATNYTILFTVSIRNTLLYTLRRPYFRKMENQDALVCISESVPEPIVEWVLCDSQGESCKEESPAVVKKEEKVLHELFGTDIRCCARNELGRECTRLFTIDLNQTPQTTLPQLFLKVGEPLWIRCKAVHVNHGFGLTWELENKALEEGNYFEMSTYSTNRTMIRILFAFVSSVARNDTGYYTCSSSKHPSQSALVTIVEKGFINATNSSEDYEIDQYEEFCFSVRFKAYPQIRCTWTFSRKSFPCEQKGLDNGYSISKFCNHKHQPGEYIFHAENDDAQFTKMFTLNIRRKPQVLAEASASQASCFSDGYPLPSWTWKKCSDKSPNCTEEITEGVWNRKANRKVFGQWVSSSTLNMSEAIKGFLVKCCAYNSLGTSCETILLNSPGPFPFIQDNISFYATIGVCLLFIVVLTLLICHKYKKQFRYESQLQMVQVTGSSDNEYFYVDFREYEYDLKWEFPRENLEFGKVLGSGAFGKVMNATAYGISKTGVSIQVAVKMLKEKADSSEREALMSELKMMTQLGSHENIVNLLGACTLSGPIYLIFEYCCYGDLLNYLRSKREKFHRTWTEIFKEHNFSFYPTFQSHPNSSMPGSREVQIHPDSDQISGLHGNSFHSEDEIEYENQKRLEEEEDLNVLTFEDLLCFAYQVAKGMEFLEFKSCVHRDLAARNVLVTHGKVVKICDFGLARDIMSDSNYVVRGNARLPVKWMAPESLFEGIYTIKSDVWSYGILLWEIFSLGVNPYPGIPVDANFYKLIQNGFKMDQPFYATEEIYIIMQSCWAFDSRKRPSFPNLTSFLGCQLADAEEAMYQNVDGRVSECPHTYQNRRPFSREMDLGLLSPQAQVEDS
The target is the same in assay [19]. As to conditions: at 10 µM.
Assay [20] concerns the target Vascular endothelial growth factor receptor 3 (Homo sapiens) (UniProt P35916). Particulars: at 1 µM.

Chain of Fibroblast growth factor receptor 1 (Homo sapiens) (P11362 22-822 limits assumed): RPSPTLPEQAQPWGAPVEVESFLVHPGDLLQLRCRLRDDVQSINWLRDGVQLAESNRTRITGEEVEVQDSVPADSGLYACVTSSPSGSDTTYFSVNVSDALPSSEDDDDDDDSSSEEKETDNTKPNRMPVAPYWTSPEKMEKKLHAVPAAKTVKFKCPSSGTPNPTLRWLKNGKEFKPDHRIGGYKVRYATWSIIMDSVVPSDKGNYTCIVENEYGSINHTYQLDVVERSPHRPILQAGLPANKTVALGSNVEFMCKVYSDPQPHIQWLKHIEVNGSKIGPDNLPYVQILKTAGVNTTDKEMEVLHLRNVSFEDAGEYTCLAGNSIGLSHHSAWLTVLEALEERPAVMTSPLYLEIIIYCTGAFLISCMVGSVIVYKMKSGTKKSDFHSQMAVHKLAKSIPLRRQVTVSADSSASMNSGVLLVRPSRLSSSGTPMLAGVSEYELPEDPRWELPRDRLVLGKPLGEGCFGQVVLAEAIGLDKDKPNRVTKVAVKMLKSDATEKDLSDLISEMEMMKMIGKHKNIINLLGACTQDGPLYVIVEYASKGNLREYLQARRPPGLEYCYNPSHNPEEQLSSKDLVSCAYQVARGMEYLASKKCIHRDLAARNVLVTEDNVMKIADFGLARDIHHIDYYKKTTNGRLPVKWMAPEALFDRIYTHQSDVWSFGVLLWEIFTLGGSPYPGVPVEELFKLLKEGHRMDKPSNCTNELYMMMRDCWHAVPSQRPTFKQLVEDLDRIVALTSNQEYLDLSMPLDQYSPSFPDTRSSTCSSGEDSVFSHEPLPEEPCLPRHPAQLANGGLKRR
Chain of Fibroblast growth factor receptor 2 (Homo sapiens) (P21802 22-821 limits assumed): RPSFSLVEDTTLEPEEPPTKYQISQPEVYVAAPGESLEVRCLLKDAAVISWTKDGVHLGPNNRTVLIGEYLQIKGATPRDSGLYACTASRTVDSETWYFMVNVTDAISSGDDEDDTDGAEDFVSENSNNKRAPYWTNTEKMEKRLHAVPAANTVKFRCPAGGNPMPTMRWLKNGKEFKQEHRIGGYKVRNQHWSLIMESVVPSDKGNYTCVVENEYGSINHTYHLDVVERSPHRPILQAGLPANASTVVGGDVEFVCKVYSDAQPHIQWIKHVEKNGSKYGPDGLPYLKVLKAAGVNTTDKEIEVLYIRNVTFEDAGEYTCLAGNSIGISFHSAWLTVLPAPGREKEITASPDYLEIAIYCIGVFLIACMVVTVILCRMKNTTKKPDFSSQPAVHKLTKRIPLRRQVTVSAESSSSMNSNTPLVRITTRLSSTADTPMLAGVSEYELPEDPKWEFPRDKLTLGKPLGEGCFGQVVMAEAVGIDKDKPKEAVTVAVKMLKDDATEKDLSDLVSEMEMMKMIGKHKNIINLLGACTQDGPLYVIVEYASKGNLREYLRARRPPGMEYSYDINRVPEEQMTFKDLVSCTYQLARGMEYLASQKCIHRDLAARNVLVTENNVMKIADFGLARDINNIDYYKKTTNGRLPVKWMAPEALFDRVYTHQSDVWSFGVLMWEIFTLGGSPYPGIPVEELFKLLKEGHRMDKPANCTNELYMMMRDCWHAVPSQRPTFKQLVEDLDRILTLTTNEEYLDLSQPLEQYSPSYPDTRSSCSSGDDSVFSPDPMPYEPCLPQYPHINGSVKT

What is called residual activity is the signal under treatment as a percentage of the control signal. With `Oc1c2ccccc2c2c3c(cccc13)N=N2`, the residual activity in [1] amounted to 9%; in assay [2], 39%; in assay [3], 4%; in assay [4], 52%; in assay [5], 12%; in assay [6] it was 72%. The residual activity in assay [7] worked out at 40%; in [8], 110%; in [9], 89%; in [10], 75%; in assay [11] it was 51%; in [12] it was 34%. In addition, the residual activity turned out to be 6% in [13]; 75% in assay [14]; 38% in [15]; 26% in assay [16]; 2% in [17]; 6% in assay [18]. In addition, the residual activity in assay [19] was found to be 1%; in assay [20], 2%.

`O=C(O)c1ccc2c3c1cccc3c(=O)n1c3ccccc3nc21`: the residual activity in assay [1] worked out at 100%; in assay [2], 94%; in [3] it was 75%; in [4], 110%; in assay [5], 78%; in [6], 98%. In addition, the residual activity worked out at 92% in [7]; 112% in assay [8]; 96% in assay [9]; 81% in assay [10]; 5% in assay [11]; 98% in assay [12]. In addition, the residual activity turned out to be 71% in [13]; 97% in [14]; 87% in assay [15]; 92% in assay [16]; 81% in assay [17]; 50% in assay [18]. The residual activity in [19] was 22%; in assay [20], 74%.

Consider `O=C(Nc1cccc(Nc2cc(Nc3cccc(C(F)(F)F)c3)ncn2)c1)C1CC1`, for which the residual activity in assay [1] worked out at 79%; in assay [2], 97%; in assay [3] it was 58%; in [4], 94%; in [5], 101%; in assay [6], 112%. Further, the residual activity in assay [7] worked out at 111%; in assay [8], 90%; in [9], 90%; in assay [10], 112%; in assay [11], 92%; in assay [12], 113%. Besides, the residual activity worked out at 86% in assay [13]; 90% in assay [14]; 81% in [15]; 99% in [16]; 61% in [17]; 108% in [18]. Also, the residual activity in assay [19] amounted to 128%; in assay [20], 97%.

As for `CN(C)c1ccc(/C=C2\C(=O)Nc3ccccc32)cc1`, the residual activity amounted to 62% in assay [1]; 61% in assay [2]; 10% in assay [3]; 94% in assay [4]; 38% in assay [5]; 89% in assay [6]. The residual activity in assay [7] worked out at 64%; in assay [8] it was 122%; in [9], 110%; in assay [10], 109%; in [11] it was 82%; in assay [12], 113%. Further, the residual activity in assay [13] came out at 79%; in assay [14] it was 90%; in assay [15] it was 44%; in assay [16], 14%; in assay [17] it was 2%; in assay [18], 4%. For the same compound, the results for the residual activity in assay [19] and in [20] were 1% and 3%, respectively.

Take `CC#CC(=O)Nc1cc2c(Nc3ccc(F)c(Cl)c3)ncnc2cn1`: the residual activity in [1] is 99%; in assay [2] it was 97%; in assay [3], 80%; in assay [4], 91%; in assay [5], 113%; in assay [6] it was 86%. Moreover, the residual activity in assay [7] is 125%; in assay [8], 116%; in [9], 96%; in assay [10], 108%; in assay [11] it was 94%; in assay [12], 118%. Moreover, the residual activity in assay [13] came out at 81%; in assay [14] it was 105%; in assay [15], 95%; in assay [16], 94%; in assay [17], 101%; in assay [18], 96%. Besides, the residual activity in [19] was 85%; in [20] it was 98%.

As for `Oc1ccc(-c2nc(-c3ccc(F)cc3)c(-c3ccncc3)[nH]2)cc1`, the residual activity in assay [1] was 113%; in assay [2] it was 112%; in assay [3] it was 41%; in [4] it was 115%; in [5], 87%; in assay [6], 121%. The residual activity came out at 88% in assay [7]; 114% in assay [8]; 96% in assay [9]; 102% in assay [10]; 93% in [11]; 107% in assay [12]. Besides, the residual activity in [13] was found to be 99%; in [14], 93%; in [15] it was 40%; in assay [16], 83%; in assay [17], 26%; in assay [18] it was 87%. For the same compound, the residual activity in assay [19] came to 85%; in assay [20], 90%.

Consider `Cn1cnc2cc3c(Nc4cccc(Br)c4)ncnc3cc21`, for which the residual activity was 93% in assay [1]; 74% in assay [2]; 43% in [3]; 92% in [4]; 89% in [5]; 102% in [6]. Also, the residual activity in assay [7] was determined as 97%; in [8] it was 127%; in [9] it was 96%; in [10], 115%; in [11], 93%; in [12], 132%. For the same compound, the residual activity in assay [13] was determined as 83%; in assay [14], 63%; in assay [15] it was 35%; in [16], 43%; in assay [17] it was 18%; in assay [18], 113%. Moreover, the residual activity in [19] is 58%; in [20], 40%.

For the compound `O=C1NC(=O)/C(=C\c2ccc3nccnc3c2)S1`, the residual activity amounted to 83% in assay [1]; 113% in assay [2]; 91% in [3]; 98% in [4]; 101% in assay [5]; 96% in [6]. For the same compound, the residual activity turned out to be 104% in assay [7]; 119% in assay [8]; 88% in [9]; 110% in assay [10]; 94% in assay [11]; 108% in assay [12]. The residual activity in assay [13] is 85%; in [14], 107%; in assay [15], 89%; in assay [16], 88%; in [17], 78%; in assay [18] it was 94%. The residual activity in [19] was 76%; in assay [20], 98%.

`CCOc1cc2ncnc(Nc3cccc(Br)c3)c2cc1OCC`: the residual activity stood at 79% in assay [1]; 66% in [2]; 18% in [3]; 98% in [4]; 88% in assay [5]; 92% in assay [6]. For the same compound, the residual activity is 85% in [7]; 111% in assay [8]; 92% in assay [9]; 116% in assay [10]; 85% in assay [11]; 112% in assay [12]. The residual activity in [13] turned out to be 80%; in [14] it was 54%; in [15], 10%; in [16], 54%; in assay [17], 6%; in [18], 101%. Also, the residual activity is 40% in assay [19] and 36% in assay [20].

Take `Nc1cccc(-c2cc3c(Oc4cccc(O)c4)ncnc3[nH]2)c1`: the residual activity in assay [1] was determined as 42%; in assay [2] it was 2%; in [3] it was 0%; in [4], 21%; in assay [5], 2%; in assay [6], 53%. The residual activity in [7] is 9%; in [8], 72%; in assay [9], 22%; in [10], 58%; in [11] it was 10%; in [12], 13%. Besides, the residual activity in [13] amounted to 1%; in assay [14] it was 0%; in assay [15] it was 2%; in assay [16] it was 0%; in assay [17] it was 0%; in assay [18] it was 22%. The residual activity in assay [19] is 1%; in assay [20], -1%.

In the case of `Nc1nc(Nc2ccc(S(N)(=O)=O)cc2)nn1C(=S)Nc1c(F)cccc1F`, the residual activity was -1% in assay [1]; 1% in [2]; -1% in [3]; 1% in assay [4]; -1% in assay [5]; 3% in assay [6]. Further, the residual activity in assay [7] is 0%; in assay [8], 71%; in [9] it was 23%; in assay [10], 23%; in assay [11] it was 1%; in assay [12], 2%. Further, the residual activity was 1% in [13]; 9% in [14]; 1% in assay [15]; 0% in assay [16]; -1% in assay [17]; 2% in [18]. Moreover, the values for the residual activity in assay [19] and in [20] were 1% and 0%, respectively.

As to `O=C(Nc1cccc(Nc2nccc(Nc3cccc(C(F)(F)F)c3)n2)c1)C1CC1`, the residual activity stood at 10% in [1]; 69% in [2]; 8% in assay [3]; 99% in [4]; 37% in assay [5]; 83% in assay [6]. Moreover, the residual activity in assay [7] stood at 91%; in assay [8], 108%; in [9] it was 63%; in [10] it was 124%; in assay [11], 59%; in assay [12] it was 84%. Moreover, the residual activity amounted to 68% in assay [13]; 59% in assay [14]; 67% in assay [15]; 59% in assay [16]; 6% in assay [17]; 45% in [18]. The residual activity in assay [19] stood at 3%; in [20] it was 55%.

With `Cc1nc(-c2ccccc2)c(-c2ccncc2)o1`, the residual activity in [1] came to 98%; in [2], 120%; in [3] it was 83%; in assay [4], 86%; in assay [5], 74%; in assay [6], 121%. The residual activity in assay [7] was 114%; in assay [8] it was 109%; in assay [9], 99%; in assay [10], 101%; in assay [11] it was 105%; in assay [12], 108%. Moreover, the residual activity in [13] is 120%; in assay [14], 95%; in assay [15] it was 92%; in [16], 89%; in assay [17], 60%; in [18] it was 69%. Besides, the residual activity in [19] is 28%; in [20] it was -1%.

Take `Oc1n[nH]c2nnc(-c3c(-c4ccccc4)nn4ccccc34)cc12`: the residual activity in assay [1] came to 91%; in assay [2], 108%; in assay [3], 92%; in assay [4], 95%; in [5], 91%; in assay [6] it was 97%. Also, the residual activity in assay [7] came out at 102%; in assay [8], 115%; in assay [9] it was 90%; in [10], 96%; in assay [11], 91%; in assay [12], 92%. For the same compound, the residual activity in assay [13] was 108%; in [14], 89%; in assay [15] it was 95%; in assay [16], 86%; in assay [17], 80%; in [18] it was 76%. Moreover, the residual activity in [19] amounted to 63%; in assay [20], 89%.
